The structures appear in SMILES notation. Where “and” joins values, the source holds several entries; their conditions need not be identical. Equal values may be shown once. Among all 220,000 compounds or so, about 2,100 (0.95%) were called active. This excerpt belongs to a sample that is enriched for actives. Unmarked numbers belong to inactive results.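 How the source made its calls: active means compounds that cut the binding signal by more than half at the single screening dose; inactive means the rest.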

For the assay, the target named is Induced myeloid leukemia cell differentiation protein Mcl-1 (Homo sapiens) (UniProt Q07820). Briefly: disruptors of Mcl-1 and Bid BH3 peptide – biochemical, TR-FRET, 1536-well, primary screen (AID 1021).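 Further: His-tagged Mcl-1 with europium anti-His antibody binding Bid BH3 peptide; 0% = Mcl-1 plus peptide wells and 100% = peptide-only wells.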 The following applies: TR-FRET Mcl-1/Bid-Dy647 peptide binding, at 21.7 µM, stronger effect = higher value. A general note: TR-FRET usually uses a lanthanide donor and a delayed reading to cut background.
Induced myeloid leukemia cell differentiation protein Mcl-1 (Homo sapiens), sequence (Q07820 whole entry, looked up): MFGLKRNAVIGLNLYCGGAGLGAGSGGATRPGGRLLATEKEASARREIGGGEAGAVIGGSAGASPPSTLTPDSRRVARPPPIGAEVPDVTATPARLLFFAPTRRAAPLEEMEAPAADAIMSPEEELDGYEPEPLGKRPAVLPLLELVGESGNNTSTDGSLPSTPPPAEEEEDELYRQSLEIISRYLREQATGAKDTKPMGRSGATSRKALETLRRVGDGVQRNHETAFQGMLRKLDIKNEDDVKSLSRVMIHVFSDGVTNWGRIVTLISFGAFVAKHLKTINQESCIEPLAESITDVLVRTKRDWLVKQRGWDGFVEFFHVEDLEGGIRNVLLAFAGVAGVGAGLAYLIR
What is called inhibition is the drop in the measured response relative to a control, in per cent. Regarding `Cc1ccccc1CN(c1ccc(C(=O)NCC2CCCO2)cc1)S(C)(=O)=O` (stereo not given), the inhibition is -0.03%.
The result for `CC(C)C[C@H](CO)Nc1nc(N(C)c2cccc(Cl)c2)c2ncn(C(C)C)c2n1` reads -56.4%.
The result for `O=C(Nc1ccc2oc(-c3ccccc3F)nc2c1)c1ccco1` reads -18.3%; that for `Cc1nn(Cc2ccccc2)c2c1C(c1ccccc1)C(C#N)=C(N)O2` (stereo not given), -17.5%.
In the case of `Cc1ccc(S(=O)(=O)c2ccc(Cl)cc2)cc1S(=O)(=O)NC(C(=O)O)C(C)C` (stereo not given), the inhibition is 4.83%.
The result for `CCN1C(=O)/C(=c2\s/c(=C3\Sc4ccccc4N3C)c(=O)n2C)N(C)C1=S` reads 79.2% (active).
Next, `CC(Sc1nc2cc(Cl)ccc2s1)C(=O)Nc1ccc2c(c1)OCO2` (stereo not given): -1.87%; `COc1ccc(OC)c(Nc2nc3ccccc3n3cnnc23)c1`: -7.62%.
The result for `CS(=O)(=O)c1ccc2nc(NC(=O)C3CCCCC3)sc2c1` reads -11%; that for `Cc1nc2nc[nH]n2c(=O)c1C/C=C/c1ccccc1`, -22.4%; that for `COc1ccccc1C1C(C#N)=C(N)Oc2c1c(-c1ccccc1)nn2-c1ccccc1` (stereo not given), 97.3% (active).
Take `O=C(CSc1nc2ccccc2o1)N/N=C/c1ccccc1C(=O)O`: the inhibition was -19.1%.
As for `CCc1ccnc(NS(=O)(=O)c2ccc3c(c2)OCCO3)c1`, the inhibition is -5.34%.
The result for `COc1ccc2c(c1)C(C)=CC(C)(C)N2C(=O)CNCc1ccc2c(c1)OCO2` reads 62% (active); that for `Cc1noc(C)c1S(=O)(=O)Nc1ccc(C(=O)N2CCN(c3ccc(F)cc3)CC2)cc1`, -10.6%.
The result for `COC(=O)[C@H](CC(C)C)NC(=O)N1CCCCC1C` (stereo not given in full) reads -3.65%.
Next, `CCCCc1nnc(NC(=O)CSc2nc(N)cc(=O)[nH]2)s1`: -5.95%; `O=C(NCc1ccc2c(c1)OCO2)c1sccc1Br`: -8.46%; `CC(NC(=O)COC(=O)c1ccc2c(c1)OCO2)c1ccccc1` (stereo not given): -4.79%.
For the compound `CC(=O)Oc1cccc(N2C(=O)C3CC=C(Cl)CC3C2=O)c1` (stereo not given), the inhibition is -19.4%.
In the case of `CCOC(=O)c1ccc(COC(=O)c2cc(=O)[nH]c3ccccc23)o1`, the inhibition was -9.7%.
The result for `Cc1nn(C)c(C)c1Sc1ccccc1N` reads -33.5%; that for `CCOc1ccc(N=C2NC(=O)S/C2=C\c2ccc(O)cc2)cc1`, 85.2% (active).
For `COc1ccc(-c2csc3ncnc(Oc4ccc5c(C)cc(=O)oc5c4)c23)cc1`, the inhibition was 63.3% (active).
Next, `Cn1c2ccccc2c2cc(/C=C(\NC(=O)c3ccccc3)C(=O)NCC(=O)O)ccc21`: -1.08%.
The result for `Cc1nn(-c2ccccc2)c2c1C(c1cccc([N+](=O)[O-])c1)N(c1ccccc1)C(=O)N2` (stereo not given) reads -12.3%.
`COc1cccc(/C=N/Nc2cc(C)nc(-c3ccccc3O)n2)c1O`: the inhibition was -54.1%.
For `Cc1cccc(OCc2ccc(C(=O)Nc3ccc(F)cc3)cc2)c1`, the inhibition was 11%.
In the case of `COc1ccc(CCNC(=O)COC(=O)C2CCCCC2)cc1`, the inhibition is -25.9%.
Take `CCN1C(=O)/C(=C2/Sc3ccccc3N2CCCS(=O)(=O)O)SC1=S`: the inhibition is -30.2% and -29.9%.
As for `COc1ccc2[nH]c3c(=O)n(Cc4ccco4)cnc3c2c1`, the inhibition was 72.9% (active).
Next, `Nc1nnc(SCC(=O)NC2CCCc3ccccc32)s1` (stereo not given): -21.1%.
The result for `O=C(CN1CCCC1)N1CCN(c2ccccc2)CC1` reads -53.9%; that for `N=C1/C(=C/c2cccn2-c2cccc([N+](=O)[O-])c2)C(=O)N=C2SC=CN12`, 71.5% (active); that for `Cc1cc(N2CCN(c3ccccc3)CC2)nc(N2CCOCC2)n1`, -98.4%.
Next, `O=C(O)CC1(CC(=O)Nc2cccc(C(F)(F)F)c2)CCCC1`: -7.96%.
As for `O=[N+]([O-])c1ccc(N2CCSCC2)cc1O`, the inhibition was -15.7%.
`CCNCCC(=O)N1c2ccccc2Sc2ccc(NC(=O)OCC)cc21`: the inhibition is -12.2%.
Next, `CCNC(=O)NC(=O)C(C)OC(=O)C1CCN(S(=O)(=O)c2ccccc2F)CC1` (stereo not given): -21.6%; `O=C(N/N=C/c1ccc(Br)o1)c1cncc(Br)c1`: -13.1%; `COc1ccc(-n2c(C)nc3c(cnn3-c3ccccc3)c2=O)cc1`: -3.33%.
On to `O=C(CCCl)Nc1ccc(S(=O)(=O)NCc2ccco2)cc1`, for which the inhibition was -69.5%.
The result for `Nc1nc(SCc2ccccc2Cl)n[nH]1` reads -6.93%; that for `CCS(=O)(=O)c1ccc2oc(SCC(=O)N3c4ccccc4CC3C)nc2c1` (stereo not given), -1.51%.
With `Cc1ccc(S(=O)(=O)/N=S(\C)C(C)C)cc1` (stereo not given), the inhibition was 89.4% (active).
The result for `CCC(=O)Nc1cccc(C2=NOC3(C2)C[C@@H](C(N)=O)N(C(=O)c2cc([N+](=O)[O-])cc([N+](=O)[O-])c2C)C3)c1` (stereo not given in full) reads -35.2%.
The result for `CCOC(=O)c1cnc(COc2ccccc2Cl)[nH]c1=O` reads 7.19%; that for `Cc1ccc(COc2ccc(C(=O)NN)cc2)cc1`, 67.1% (active).
The result for `CN(C)c1ccc(Nc2c3c4c(cccc4n(C)c2=O)C(=O)c2ccccc2-3)cc1` reads 59.4% (active).
Regarding `O=S(=O)(c1cccc(-c2nnc(SC(F)F)n2-c2ccccc2)c1)N1CCCCC1`, the inhibition is 91.8% (active).
As for `CN(NC(=O)C1CC(=O)N(c2ccccc2)C1)C1=NS(=O)(=O)c2ccccc21` (stereo not given), the inhibition is -8.25%.
Consider `CCc1cc2c(N3CCN(c4nnc(CC)s4)CC3)ncnc2s1`, for which the inhibition is 56.7% (active).
Next, `O=C(N/N=C/c1ccc([N+](=O)[O-])o1)c1cccc(S(=O)(=O)N2CCOCC2)c1`: -61.1%; `O=C(O)CCn1cc(/C=C/C(=O)c2ccc(Cl)cc2)c(-c2cccc(Br)c2)n1`: 69.2% (active).
For the compound `COc1c(C=O)c(CCN(C)C(=O)c2ccc(F)cc2)cc2c1OCO2`, the inhibition was 0.65%.
